From ChEMBL document CHEMBL3988442, “University of Dundee, Small-Polar-MMV Screening Library” (2021)
Out of some 85,000 compounds screened, about 440 (0.52%) showed an effect of 50% or more. What follows is part of a selection rich in strong results, with near analogues and random picks from the rest.

Assay: In vitro enzyme assay to detect hydrolysis of chlorophenol red-beta-D-[…] directly proportional to the number of Toxoplasma stably expressing beta-galactosidase
Type: functional, organism-based, Toxoplasma gondii
Set-up: scale not given: in the data most compounds retested in dose-response had high values

| SMILES | Percent Effect (50 µM) [%] | Percent Effect (10 µM) [%] |
| --- | --- | --- |
| CCCNC(=O)C1CCCN1 (stereo not drawn) | 2.398 | – |
| COCC(=O)Nc1ccnn1-c1ccc(Cl)cc1 | – | 75.67 |
| CC(C)OCc1nc(C(C)N)no1 (stereo not drawn) | -1.581 | – |
| CC(C)(C(=O)OCC(N)=O)c1ccccc1 | 2.133 | – |
| O=C(NCC1CCOC1)c1ccoc1C(F)(F)F (stereo not drawn) | -4.875 | – |
| O=C1NCCOc2ccc(Br)cc21 | -18.86 | – |
| Cc1oc(-c2ccoc2)nc1CN1CCCCC1CCc1ccccc1 (stereo not drawn) | – | -14.19 |
| CCSCCC(C)N(C)C(=O)c1ccn(C)c(=O)c1 (stereo not drawn) | -4.294 | – |
| CC(C)(C)c1cn2c(n1)C(CNCc1ccccn1)CCC2 (stereo not drawn) | – | 84.2 |
| CCN(CC)C(=O)CN1CCC(N)CC1 | -1.204 | – |
| COc1ccc(NC(=O)Cn2nc(C)c(C)cc2=O)cc1 | – | -1.054 |
| CCN1CCCC1CNC(=O)CN(C)S(C)(=O)=O (stereo not drawn) | -8.865 | – |
| N#Cc1cccc(CN)c1F | 2.806 | – |
| Cc1cc(C)n(CC2CN(CC3CCCC3)CCO2)n1 (stereo not drawn) | – | -2.525 |
| Cc1nc(C2CCCN2CC(=O)NCCc2ccsc2)no1 (stereo not drawn) | – | 7.324 |
| NC(=O)C1CN(c2ccc3cccc(Br)c3n2)CCO1 (stereo not drawn) | -8.237 | – |
| c1cc(-c2cnccn2)cc(-c2ccn(CCCN3CCCCC3)n2)c1 | – | -3.188 |
| c1cn(C2CCNC2)nn1 (stereo not drawn) | -13.42 | – |
| COc1c(N)c(C)nn1C | 95.49 | – |
| CCCc1nc(NCCCOC)c2c(n1)c(C)nn2CC | – | 90.71 |
| NCCOc1cccc(C(F)(F)F)n1 | -9.845 | – |
| CCCc1nc(NCCCO)c2c(n1)c(C)nn2CC | – | 3.108 |
| Cc1cccc(NC(=O)C2CCCNC2)n1 (stereo not drawn) | -13.07 | – |
| CCOc1ccc(NC(=O)[C@H](C)N(C)C)cc1CO | 1.908 | – |

| SMILES | Percent Effect (50 µM) [%] | Percent Effect (10 µM) [%] |
| --- | --- | --- |
| Cc1cc(C(=O)N(C)Cc2cccs2)nc(N2CCCC2)n1 | – | 6.801 |
| CCC(=O)NC1CCCc2nc(N(C)C)ncc21 (stereo not drawn) | 69.08 | – |
| COc1ncccc1CNc1snc(Cl)c1C#N | – | 29.55 |
| COCCC1(CN2CCC(C(N)=O)C2)CCC1 (stereo not drawn) | 68.22 | – |
| CNCCCNS(=O)(=O)c1ccc(Br)c(C(C)=O)c1 | 7.594 | – |
| CCCc1cc(=O)[nH]c(-n2nc(-c3cccs3)cc2N)n1 | – | 36.6 |
| O=C(N1CCOCC1)[C@@]12CCO[C@@H]1CCN(C1CCCCC1)C2.O=C(O)C(F)(F)F | – | -8.917 |
| CCCc1ccc(C(=O)N2CCC(N)CC2)cc1 | -1.427 | – |
| CC(C)c1ccc(C(CN)N2CCc3sccc3C2)cc1 (stereo not drawn) | – | 87.38 |
| O=C(COc1ccc2c(c1)OCO2)NCc1ccco1 | – | -39.93 |
| NCC(=O)N1CCCC(CCc2ccc(F)cc2)C1 (stereo not drawn) | 31.97 | – |
| NCC(c1ccccc1)N1CCc2sccc2C1 (stereo not drawn) | – | -0.2514 |
| CC(=O)NC1CCNC1 (stereo not drawn) | 26.97 | – |
| COc1c(CNC2(c3ccc(Cl)cc3)CCC2)c(C)nn1C | – | 7.233 |
| OC(c1ccccc1)C1CCNCC1 (stereo not drawn) | -7.409 | – |
| CCOC(=O)NCc1nn(CCN2CCCC2)c(=O)c2ccccc12 | – | 7.365 |
| O=C(NC1CCCc2[nH]c(=O)ccc21)c1cc(Br)c[nH]1 (stereo not drawn) | 33.46 | – |
| O=C(c1ccc(O)nc1)N1CCCCCCC1 | -10.69 | – |
| CNCCCOC(C)C | -2.494 | – |
| CCS(=O)(=O)Nc1ccccc1F | 6.561 | – |
| O=C(CC1CCCC1)N1C[C@H](OCc2ccncc2)[C@H]2OCCC[C@H]21.O=C(O)C(F)(F)F | – | -2.876 |
| CN(C)CCNC(=O)c1cc(-c2cnc(N3CCCC3)nc2)cn1C.O=C(O)C(F)(F)F | – | 16.58 |
| CCCNc1cc(-c2c[nH]nc2C2CCN(C(=O)C3CCC3)C2)ccn1 (stereo not drawn) | – | 94.14 |
| Cc1cc(NCCO)nc(N2CCC(Cc3ccccc3)CC2)c1C#N.O=C(O)C(=O)O | – | 62.98 |
